Test results as given in PubChem BioAssay AID1159580 (chemical genetic matrix, 2015).
Out of some 5,500 compounds screened, about 2,000 (36%) were called active. About 18% were inconclusive and are not listed. Cut-off read from the data, not from the text of the source: active = normalized growth mostly below about 0.91 (no sharp cut-off); inconclusive = no clear call, values can overlap the other calls; inactive = mostly above about 0.92. The list shows a part of the results.

Experiment: chemical genetic growth profiling, strain panel (AID 1159580);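 note: tested at 20 µM; growth read once vehicle control cultures reached saturation at 30 °C; 1 = growth at the plate median or of vehicle wells; lower values mean less growth of the strain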
Details: S. cerevisiae deletion strains, growth OD
[1] = locus YAL013W, strain DEP1, active compounds read low
[2] = locus YBR229C, strain ROT2, active compounds read low
[3] = locus YDL101C, strain DUN1, active compounds read low
[4] = locus YDR150W, strain NUM1, active compounds read low
[5] = locus YEL061C, strain CIN8, active compounds read low
[6] = locus YGR078C, strain PAC10, active compounds read low
[7] = locus YHR030C, strain SLT2, active compounds read low
[8] = locus YHR087W, strain rtc3, active compounds read low
[9] = locus YJR043C, strain POL32, active compounds read low
[10] = locus YJR075W, strain HOC1, active compounds read low
[11] = locus YLR039C, strain RIC1, active compounds read low
[12] = locus YLR058C, strain SHM2 (second series), active compounds read low
[13] = locus YLR085C, strain ARP6, active compounds read low
[14] = locus YLR262C, strain YPT6, active compounds read low
[15] = locus YML094W, strain GIM5, active compounds read low
[16] = locus YMR219W, strain ESC1, active compounds read low
[17] = locus YMR263W, strain SAP30, active compounds read low
[18] = locus YNL153C, strain GIM3, active compounds read low
[19] = locus YNL298W, strain CLA4 (second series), active compounds read low
[20] = locus YNL322C, strain KRE1, active compounds read low
[21] = locus YNR030W, strain Alg12, active compounds read low
[22] = locus YPL055C, strain LGE1, active compounds read low
[23] = locus YPL241C, strain CIN2, active compounds read low
[24] = locus YPR135W, strain CTF4, active compounds read low
[25] = locus YAR019C, strain CDC15, active compounds read low
[26] = locus YBL105C, strain PKC1, active compounds read low
[27] = locus YBR135W, strain CKS1, active compounds read low
[28] = locus YBR136W, strain MEC1, active compounds read low
[29] = locus YBR160W, strain CDC28, active compounds read low
[30] = locus YDL017W, strain CDC7, active compounds read low
[31] = locus YDL028C, strain MPS1, active compounds read low
[32] = locus YDL108W, strain KIN28, active compounds read low
[33] = locus YDL132W, strain cdc53, active compounds read low
[34] = locus YDL214C, strain PRR2, active compounds read low
[35] = locus YDR052C, strain DBF4, active compounds read low
[36] = locus YDR054C, strain cdc34, active compounds read low
[37] = locus YDR226W, strain ADK1, active compounds read low
[38] = locus YDR477W, strain SNF1, active compounds read low
[39] = locus YER123W, strain YCK3, active compounds read low
[40] = locus YER133W, strain GLC7, active compounds read low
[41] = locus YFL009W, strain cdc4, active compounds read low
[42] = locus YFR003C, strain YPI1, active compounds read low
[43] = locus YFR019W, strain FAB1, active compounds read low
[44] = locus YFR028C, strain CDC14, active compounds read low
[45] = locus YGR040W, strain KSS1, active compounds read low
[46] = locus YGR052W, strain FMP48, active compounds read low
[47] = locus YGR092W, strain DBF2, active compounds read low
[48] = locus YHR079C, strain IRE1, active compounds read low
[49] = locus YHR082C, strain KSP1, active compounds read low
[50] = locus YHR205W, strain SCH9, active compounds read low
[51] = locus YIL147C, strain SLN1, active compounds read low
[52] = locus YJL095W, strain BCK1, active compounds read low
[53] = locus YJL128C, strain PBS2, active compounds read low
[54] = locus YJL157C, strain FAR1, active compounds read low
[55] = locus YJR016C, strain ILV3, active compounds read low
[56] = locus YJR066W, strain TOR1 (second series), active compounds read low
[57] = locus YJR066W, strain TOR1, active compounds read low
[58] = locus YKL048C, strain ELM1, active compounds read low
[59] = locus YKL067W, strain YNK1, active compounds read low
[60] = locus YKL193C, strain SDS22, active compounds read low
[61] = locus YKL203C, strain TOR2, active compounds read low
[62] = locus YLR113W, strain HOG1, active compounds read low
[63] = locus YLR133W, strain CKI1, active compounds read low
[64] = locus YLR403W, strain SFP1, active compounds read low
[65] = locus YML070W, strain DAK1, active compounds read low
[66] = locus YMR001C, strain CDC5, active compounds read low
[67] = locus YMR205C, strain PFK2 (second series), active compounds read low
[68] = locus YMR277W, strain FCP1, active compounds read low
[69] = locus YNL006W, strain LST8, active compounds read low
[70] = locus YNL020C, strain ARK1, active compounds read low
[71] = locus YNL183C, strain NPR1, active compounds read low
[72] = locus YNL207W, strain RIO2, active compounds read low
[73] = locus YNL222W, strain SSU72, active compounds read low
[74] = locus YNL307C, strain MCK1 (second series), active compounds read low
[75] = locus YOL136C, strain PFK27, active compounds read low
[76] = locus YOR061W, strain CKA2, active compounds read low
[77] = locus YOR119C, strain RIO1, active compounds read low
[78] = locus YOR231W, strain MKK1, active compounds read low
[79] = locus YOR329C, strain SCD5, active compounds read low
[80] = locus YPL031C, strain PHO85, active compounds read low
[81] = locus YPL153C, strain RAD53, active compounds read low
[82] = locus YPL204W, strain HRR25, active compounds read low
[83] = locus YPL209C, strain IPL1, active compounds read low
[84] = locus YPL256C, strain CLN2, active compounds read low
[85] = locus YPR025C, strain CCL1, active compounds read low
[86] = locus YPR106W, strain ISR1, active compounds read low
[87] = locus YPR111W, strain DBF20, active compounds read low
[88] = strain NNK1, active compounds read low
[89] = strain TSCII, active compounds read low

Measured: normalized growth

CC1(C)CC(=O)c2c(S(C)(=O)=O)sc(Br)c2C1
inactive: [1] 0.951 | [2] 1.01 | [3] 0.995 | [4] 0.965 | [5] 0.988 | [6] 1.02 | locus YGR229C, strain SMI1, active compounds read low 0.981 | [7] 0.921 | [8] 1.02 | [9] 1.03 | [10] 1.03 | locus YKL190W, strain CNB1, active compounds read low 0.998 | [11] 0.91 | [12] 1.01 | [13] 0.881 | [14] 0.907 | [15] 0.977 | [16] 0.993 | [17] 0.983 | [18] 1.02 | [19] 0.98 | [20] 1 | [21] 1 | [22] 0.924 | [23] 0.954 | [24] 0.96

O=C(Nc1ccccc1SCc1cccc(C(F)(F)F)c1)c1c(F)cccc1Cl
inactive: [1] 1 | [2] 1.03 | [3] 1 | [4] 1.01 | [5] 1.03 | [6] 1.02 | [7] 1.01 | [8] 0.998 | locus YJL187C, strain SWE1, active compounds read low 1.02 | [9] 0.988 | [10] 0.998 | [11] 1.04 | [12] 1.01 | [13] 0.986 | [14] 0.984 | [15] 1 | [16] 1.02 | [17] 0.991 | [18] 1.02 | [19] 1.04 | [20] 1.02 | [21] 0.984 | locus YOL006C, strain TOP1, active compounds read low 0.963 | [22] 1.02 | [23] 1.01 | [24] 0.942

CC(O)(CNCc1ccc(Cl)cc1)CSc1ccccc1Cl (stereo not given)
inactive: [25] 0.977 | [26] 0.984 | [27] 0.99 | [28] 0.975 | [29] 0.998 | [30] 0.992 | [31] 0.972 | [3] 0.985 | [32] 0.987 | [33] 0.994 | [34] 0.959 | [35] 1 | [36] 0.988 | [37] 0.98 | [38] 0.952 | [39] 0.862 | [40] 0.952 | [41] 0.99 | locus YFL029C, strain CAK1, active compounds read low 0.962 | [42] 0.986 | [43] 0.9 | [44] 0.985 | [45] 0.927 | [46] 1.08 | [47] 0.796 | [7] 0.938 | [48] 1 | [49] 1.03 | [50] 1.02 | [51] 0.978 | [52] 1.02 | [53] 1 | [54] 0.973 | [55] 0.991 | [56] 0.875 | [57] 0.998 | [58] 0.98 | [59] 0.971 | locus YKL101W, strain HSL1, active compounds read low 0.963 | [60] 0.985 | [61] 0.981 | [62] 1.07 | [63] 0.976 | [64] 0.963 | [65] 0.974 | [66] 0.982 | [67] 0.977 | [68] 0.99 | [69] 0.997 | [70] 0.991 | locus YNL161W, strain CBK1, active compounds read low 0.991 | [71] 1.02 | [72] 0.994 | [73] 0.985 | [74] 0.897 | locus YOL078W, strain AVO1, active compounds read low 0.99 | [75] 0.975 | [76] 0.964 | [77] 0.928 | [78] 1.02 | [79] 0.992 | [80] 0.955 | [81] 0.951 | [82] 0.923 | [83] 0.984 | [84] 1.01 | [85] 0.988 | [86] 1 | [87] 0.998 | [88] 1 | [89] 0.987

N#CCC(=O)c1cccc(CSc2ccccc2Cl)c1
inactive: [25] 0.896 | [26] 0.944 | [27] 0.954 | [28] 0.967 | [29] 0.971 | [30] 0.982 | [31] 0.972 | [3] 0.974 | [32] 0.966 | [33] 0.977 | [35] 0.976 | [36] 0.987 | [37] 0.964 | [41] 0.983 | [42] 0.982 | [44] 0.965 | [47] 1.03 | [50] 0.992 | [51] 0.968 | [53] 1.04 | [55] 0.987 | [58] 0.937 | [60] 0.978 | [64] 1 | [66] 0.976 | [67] 0.812 | [68] 0.973 | [71] 0.584 | [72] 0.966 | [73] 0.961 | [74] 1.04 | [79] 0.969 | [83] 0.966 | [85] 0.972 | [86] 0.996 | [87] 0.968 | [88] 0.971 | [89] 0.973
active: [34] 0.617 | [38] 0.417 | [39] 0.243 | [40] 0.639 | [43] 0.31 | [45] 0.456 | [46] 0.473 | [7] 0.114 | [48] 0.209 | [49] 0.293 | [52] 0.213 | [54] 0.42 | [56] 0.313 | [57] 0.353 | [59] 0.59 | [61] 0.529 | [62] 0.56 | [63] 0.512 | [65] 0.405 | [69] 0.319 | [70] 0.437 | [75] 0.382 | [76] 0.553 | [77] 0.504 | [78] 0.43 | [80] 0.189 | [81] 0.21 | [82] 0.162 | [84] 0.343
